PubChem BioAssay AID1159580 (chemical genetic matrix, 2015)
Where “and” joins values, the source holds several entries; their conditions need not be identical. Equal entries are not always repeated. Screen size: about 5,500 compounds; about 2,000 (36%) were called active. Roughly 18% stayed inconclusive and do not appear here. Cut-off read from the data, not from the text of the source: active = normalized growth mostly below about 0.91 (no sharp cut-off); inconclusive = no clear call, values can overlap the other calls; inactive = mostly above about 0.92. The list shows a part of the results.

Experiment: chemical genetic growth profiling, strain panel (AID 1159580);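 note: tested at 20 µM; growth read once vehicle control cultures reached saturation at 30 °C; 1 = growth at the plate median or of vehicle wells; lower values mean less growth of the strain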
Settings: S. cerevisiae deletion strains, growth OD

Measured: normalized growth

Cc1c(O)c(O)cc2c1CC=C1[C@@]2(C)CC[C@@]2(C)C3C[C@](C)(C(=O)O)CC[C@]3(C)CC[C@]12C (stereo partly drawn)
inactive: locus YBR021W, strain FUR4, stronger effect = lower value 1 | locus YBR229C, strain ROT2, stronger effect = lower value 0.966 | locus YCL029C, strain bik1, stronger effect = lower value 0.947 | locus YDL035C, strain GPR1, stronger effect = lower value 0.872 | locus YDL074C, strain BRE1, stronger effect = lower value 0.797 | locus YDL101C, strain DUN1, stronger effect = lower value 0.924 | locus YDL185W, strain tfp1, stronger effect = lower value 1.01 | locus YDR101C, strain arx1, stronger effect = lower value 0.962 | locus YDR150W, strain NUM1, stronger effect = lower value 0.959 | locus YDR388W, stronger effect = lower value 0.962 | locus YDR502C, strain sam2, stronger effect = lower value 0.929 | locus YER110C, stronger effect = lower value 1 | locus YER167W, strain BCK2, stronger effect = lower value 0.921 | locus YGL078C, strain dbp3, stronger effect = lower value 0.977 | locus YGL086W, strain mad1, stronger effect = lower value 0.936 | locus YGR135W, strain pre9, stronger effect = lower value 0.936 | locus YGR252W, strain gcn5, stronger effect = lower value 0.873 | locus YHR030C, strain SLT2, stronger effect = lower value 0.947 and 0.918 | locus YHR079C, strain IRE1 (second series), stronger effect = lower value 0.976 | locus YHR079C, strain IRE1, stronger effect = lower value 0.945 | locus YHR094C, strain hxt1, stronger effect = lower value 0.988 | locus YHR200W, strain rpn10, stronger effect = lower value 0.964 | locus YIL073C, strain SPO22, stronger effect = lower value 0.863 | locus YIL125W, strain kgd1, stronger effect = lower value 0.942 | locus YIR030C, strain dcg1, stronger effect = lower value 0.958 | locus YJL134W, strain LCB3, stronger effect = lower value 0.967 | locus YJL168C, strain set2, stronger effect = lower value 0.979 | locus YJL187C, strain SWE1 (second series), stronger effect = lower value 0.897 | locus YJR043C, strain POL32, stronger effect = lower value 0.914 | locus YJR066W, strain TOR1, stronger effect = lower value 0.901 | locus YKL009W, strain mrt4, stronger effect = lower value 0.986 | locus YLR058C, strain SHM2, stronger effect = lower value 0.894 | locus YLR102C, strain apc9, stronger effect = lower value 0.984 | locus YLR262C, strain YPT6, stronger effect = lower value 0.609 | locus YLR268W, strain sec22, stronger effect = lower value 0.891 | locus YLR342W, strain FKS1 (second series), stronger effect = lower value 0.868 | locus YLR371W, strain rom2, stronger effect = lower value 0.912 | locus YML016C, strain PPZ1, stronger effect = lower value 0.927 | locus YML032C, strain rad52, stronger effect = lower value 0.96 | locus YML124C, strain tub3, stronger effect = lower value 0.971 | locus YMR078C, strain ctf18, stronger effect = lower value 0.984 | locus YMR223W, strain ubp8, stronger effect = lower value 0.906 | locus YMR307W, strain GAS1, stronger effect = lower value 0.782 | locus YNL067W, strain RPL9B, stronger effect = lower value 0.918 | locus YNL183C, strain NPR1, stronger effect = lower value 0.837 | locus YNL233W, strain BNI4, stronger effect = lower value 0.873 | locus YNL250W, strain rad50, stronger effect = lower value 0.972 | locus YNL271C, strain bni1, stronger effect = lower value 0.991 | locus YNL298W, strain CLA4, stronger effect = lower value 1.01 | locus YNL322C, strain KRE1 (second series), stronger effect = lower value 0.935 | locus YNL322C, strain KRE1, stronger effect = lower value 0.937 | locus YNR052C, strain pop2, stronger effect = lower value 0.977 | locus YOL012C, strain htz1 0.648 | locus YOL147C, strain pex11, stronger effect = lower value 0.976 | locus YOR061W, strain CKA2, stronger effect = lower value 0.934 | locus YOR069W, strain VPS5, stronger effect = lower value 0.945 | locus YOR136W, strain idh2, stronger effect = lower value 1 | locus YOR144C, strain elg1, stronger effect = lower value 0.977 | locus YOR231W, strain MKK1, stronger effect = lower value 0.917 | locus YOR316C, strain cot1, stronger effect = lower value 0.981 | locus YPL241C, strain CIN2, stronger effect = lower value 0.96 | locus YPL256C, strain CLN2, stronger effect = lower value 0.856 | locus YPR119W, strain clb2, stronger effect = lower value 0.979 | locus YPR141C, strain kar3, stronger effect = lower value 0.956 | locus YPR163C, strain tif3, stronger effect = lower value 0.924 | locus YPR167C, strain met16, stronger effect = lower value 0.948 | strain wtn01, stronger effect = lower value 0.93
active: locus YAL021C, strain ccr4, stronger effect = lower value 0.711 | locus YAL026C, strain drs2, stronger effect = lower value 0.422 | locus YAL030W, strain snc1, stronger effect = lower value 0.541 | locus YBL061C, strain skt5, stronger effect = lower value 0.533 | locus YBR009C, strain hhf1, stronger effect = lower value 0.265 | locus YBR023C, strain chs3, stronger effect = lower value 0.471 | locus YBR171W, strain sec66, stronger effect = lower value 0.842 | locus YBR231C, strain swc5, stronger effect = lower value 0.326 | locus YBR279W, strain paf1, stronger effect = lower value 0.41 | locus YCL011C, strain gbp2, stronger effect = lower value 0.377 | locus YCL016C, strain dcc1, stronger effect = lower value 0.571 | locus YCL061C, strain MRC1, stronger effect = lower value 0.635 | locus YCL069W, strain vba3, stronger effect = lower value 0.668 | locus YCR088W, strain abp1, stronger effect = lower value 0.738 | locus YDL005C, strain med2, stronger effect = lower value 0.413 | locus YDL040C, strain nat1, stronger effect = lower value 0.738 | locus YDL192W, strain arf1, stronger effect = lower value 0.889 | locus YDR001C, strain nth1, stronger effect = lower value 0.766 | locus YDR069C, strain doa4, stronger effect = lower value 0.459 | locus YDR137W, strain rgp1, stronger effect = lower value 0.269 | locus YDR159W, strain sac3, stronger effect = lower value 0.465 | locus YDR162C, strain NBP2, stronger effect = lower value 0.803 | locus YDR195W, strain ref2 0.548 | locus YDR297W, strain sur2, stronger effect = lower value 0.479 | locus YDR318W, strain mcm21, stronger effect = lower value 0.917 | locus YDR334W, strain swr1, stronger effect = lower value 0.338 | locus YDR335W, strain msn5, stronger effect = lower value 0.698 | locus YDR392W, strain spt3, stronger effect = lower value 0.125 | locus YEL003W, strain gim4, stronger effect = lower value 0.416 | locus YEL037C, strain rad23, stronger effect = lower value 0.71 | locus YEL061C, strain CIN8 (second series), stronger effect = lower value 0.701 | locus YEL061C, strain CIN8, stronger effect = lower value 0.906 | locus YER015W, strain faa2, stronger effect = lower value 0.491 | locus YER016W, strain bim1, stronger effect = lower value 0.612 | locus YER111C, strain swi4, stronger effect = lower value 0.581 | locus YER155C, strain BEM2 (second series), stronger effect = lower value 0.348 | locus YER155C, strain BEM2, stronger effect = lower value 0.767 | locus YFR010W, strain ubp6, stronger effect = lower value 0.561 | locus YGL167C, strain pmr1, stronger effect = lower value 0.738 | locus YGL173C, strain kem1, stronger effect = lower value 0.31 | locus YGL227W, strain vid30, stronger effect = lower value 0.854 | locus YGL240W, strain doc1, stronger effect = lower value 0.605 | locus YGL248W, strain PDE1, stronger effect = lower value 0.845 | locus YGL253W, strain hxk2, stronger effect = lower value 0.37 | locus YHR013C, strain ard1, stronger effect = lower value 0.203 | locus YHR027C, strain rpn1, stronger effect = lower value 0.45 | locus YHR129C, strain ARP1, stronger effect = lower value 0.838 | locus YHR142W, strain chs7, stronger effect = lower value 0.387 | locus YIL066C, strain RNR3, stronger effect = lower value 0.801 | locus YJL092W, strain hpr5, stronger effect = lower value 0.686 | locus YJL095W, strain BCK1 (second series), stronger effect = lower value 0.405 | locus YJL095W, strain BCK1, stronger effect = lower value 0.784 and 0.865 | locus YJL115W, strain asf1, stronger effect = lower value 0.741 | locus YJL129C, strain trk1, stronger effect = lower value 0.482 | locus YJL154C, strain vps35, stronger effect = lower value 0.689 | locus YJL164C, strain tpk1, stronger effect = lower value 0.289 | locus YJL166W, strain qcr8, stronger effect = lower value 0.233 | locus YJL187C, strain SWE1, stronger effect = lower value 0.457 | locus YKL068W, stronger effect = lower value 0.941 | locus YKL085W, strain MDH1 (second series), stronger effect = lower value 0.919 | locus YKL085W, strain MDH1, stronger effect = lower value 0.919 | locus YKL160W, strain elf1, stronger effect = lower value 0.386 | locus YKR001C, strain vps1, stronger effect = lower value 0.728 | locus YKR026C, strain gcn3, stronger effect = lower value 0.804 | locus YKR091W, strain srl3, stronger effect = lower value 0.8 | locus YLL001W, strain dnm1, stronger effect = lower value 0.617 | locus YLL026W, stronger effect = lower value 0.496 | locus YLL041C, strain sdh2, stronger effect = lower value 0.645 | locus YLR027C, strain aat2, stronger effect = lower value 0.433 | locus YLR039C, strain RIC1, stronger effect = lower value 0.616 | locus YLR113W, strain HOG1, stronger effect = lower value 0.651 | locus YLR221C, strain rsa3, stronger effect = lower value 0.4 | locus YLR258W, strain gsy2, stronger effect = lower value 0.398 | locus YLR262C, strain YPT6 (second series), stronger effect = lower value 0.186 | locus YLR320W, strain mms22, stronger effect = lower value 0.221 | locus YLR330W, strain CHS5, stronger effect = lower value 0.877 | locus YLR342W, strain FKS1, stronger effect = lower value 0.561 | locus YLR357W, strain rsc2, stronger effect = lower value 0.657 | locus YLR370C, strain arc18, stronger effect = lower value 0.63 | locus YLR384C, strain iki3, stronger effect = lower value 0.885 | locus YLR418C, strain cdc73, stronger effect = lower value 0.645 | locus YML120C, strain ndi1, stronger effect = lower value 0.568 | locus YMR058W, strain fet3, stronger effect = lower value 0.0953 | locus YMR125W, strain sto1, stronger effect = lower value 0.483 | locus YMR129W, stronger effect = lower value 0.764 | locus YMR205C, strain PFK2, stronger effect = lower value 0.364 | locus YMR231W, strain pep5, stronger effect = lower value 0.361 | locus YNL071W, strain lat1, stronger effect = lower value 0.0934 | locus YNL209W, strain ssb2, stronger effect = lower value 0.376 | locus YNL248C, strain rpa49, stronger effect = lower value 0.741 | locus YNL307C, strain MCK1, stronger effect = lower value 0.822 | locus YNR049C, strain mso1, stronger effect = lower value 0.72 | locus YOR001W, strain rrp6, stronger effect = lower value 0.683 | locus YOR070C, strain gyp1, stronger effect = lower value 0.393 | locus YOR080W, strain dia2, stronger effect = lower value 0.697 | locus YOR083W, strain WHI5, stronger effect = lower value 0.656 | locus YOR106W, strain vam3, stronger effect = lower value 0.331 | locus YOR184W, strain ser1, stronger effect = lower value 0.812 | locus YOR265W, strain rbl2, stronger effect = lower value 0.479 | locus YOR270C, strain vph1, stronger effect = lower value 0.273 | locus YOR290C, strain snf2, stronger effect = lower value 0.434 | locus YPL051W, strain arl3, stronger effect = lower value 0.248 | locus YPL055C, strain LGE1, stronger effect = lower value 0.755 | locus YPL078C, strain atp4, stronger effect = lower value 0.62 | locus YPL106C, strain sse1, stronger effect = lower value 0.507 | locus YPL240C, strain hsp82, stronger effect = lower value 0.417
